Laboratory results taken from PubChem BioAssay (Tox21).
Results filed as inconclusive are left out. Active and inactive are the calls of the source. Unless noted, the call rests on the fitted dose curve.

Tests used:
[1] = Nuclear factor erythroid 2-related factor 2/antioxidant responsive element (Nrf2/ARE) small molecule agonists: qHTS cell viability counter screen in human keratinocytes (AID 1919968; active means well fitted curve in the direction sought with a large enough effect in the repeat runs; an effect the other way counts as inactive or inconclusive; further: nearly all actives have a fitted effect of over 55% in size; further: potency means the concentration at half of the fitted maximal effect)
Summary of the method: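 Viability counter-screen: KeratinoSens reporter cells, DMSO-delivered compounds, 23 h at 37 C, CellTiter-Fluor fluorescence.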

[2] = biological target: Gonadotropin-releasing hormone receptor (Homo sapiens) (UniProt P30968); experiment: Human gonadotropin-releasing hormone receptor (GnRHR) small molecule agonists, calcium flux assay in GnRHR-HEK293 cells (AID 1920063); further: nearly all actives have a fitted effect of over 35% in size
Sequence of Gonadotropin-releasing hormone receptor (Homo sapiens) (P30968 whole entry, looked up): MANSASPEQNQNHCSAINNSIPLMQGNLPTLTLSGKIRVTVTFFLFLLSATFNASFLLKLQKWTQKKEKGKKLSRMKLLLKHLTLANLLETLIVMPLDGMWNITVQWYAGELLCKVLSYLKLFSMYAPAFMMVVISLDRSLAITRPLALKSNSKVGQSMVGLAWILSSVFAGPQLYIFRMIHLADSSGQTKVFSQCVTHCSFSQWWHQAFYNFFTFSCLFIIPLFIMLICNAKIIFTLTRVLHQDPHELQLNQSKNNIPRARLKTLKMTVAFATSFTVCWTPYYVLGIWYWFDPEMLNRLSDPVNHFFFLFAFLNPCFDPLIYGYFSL
Summary of the method: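 Tox21-format agonist screen using human GnRHR-expressing HEK293 cells and a fluorescent calcium dye; kinetic 3-min fluorescence reading after compound addition, 15-point concentration series run in triplicate.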

[3] = G protein-coupled receptor (GPCR) small molecule agonists, calcium flux assay: HEK293 wild type cell line counter screen (AID 1920065)
Summary of the method: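 In this agonist-mode screen, ATP is the positive control and DMSO the vehicle. Cells grow 18 h before a 1 h dye incubation at 37 C; signal is taken at Ex/Em 480/540 over 3 min.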

[4] = p53 small molecule agonists, cell-based qHTS assay with rat liver microsomes (AID 1963578)
Summary of the method: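 With rat liver microsomes and NADPH present (0.5 mg/mL final each), p53RE-bla cells are treated with compound for 16 h at 37 C. LiveBLAzer detection mixture is then applied for 2 h at room temperature in the dark.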

[5] = p53 small molecule agonists, cell-based qHTS assay with human liver microsomes: qHTS cell viability counter screen (AID 1963579); further: nearly all actives have a fitted effect of over 45% in size; further: potency means the concentration at half of the fitted maximal effect
Summary of the method: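 In this multiplexed counter screen, the reporter plates were subsequently treated with CellTiter-Glo so that cell viability, reflected by luminescence, could be recorded for p53RE-bla cells dosed 16 h with compounds under microsomal activation (HLM and NADPH).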

[6] = p53 small molecule agonists, cell-based qHTS assay with rat liver microsomes: qHTS cell viability counter screen (AID 1963580); further: nearly all actives have a fitted effect of over 45% in size; further: potency means the concentration at half of the fitted maximal effect
Summary of the method: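 Intracellular ATP, by CellTiter-Glo luminescence, defines viability. HCT-116 p53RE-bla cells, 4,000 per well, were compound-treated in the presence of rat liver microsomes and NADPH for 16 h at 37 C.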

[7] = biological target: 5-hydroxytryptamine receptor 2A (Homo sapiens) (UniProt P28223); experiment: 5-hydroxytryptamine receptor 2A (HTR2A) small molecule antagonists, cell-based qHTS assay (AID 1963586); further: nearly all actives have a fitted effect of over 45% in size; further: potency means the concentration at half of the fitted maximal effect
Sequence of 5-hydroxytryptamine receptor 2A (Homo sapiens) (P28223 whole entry, looked up): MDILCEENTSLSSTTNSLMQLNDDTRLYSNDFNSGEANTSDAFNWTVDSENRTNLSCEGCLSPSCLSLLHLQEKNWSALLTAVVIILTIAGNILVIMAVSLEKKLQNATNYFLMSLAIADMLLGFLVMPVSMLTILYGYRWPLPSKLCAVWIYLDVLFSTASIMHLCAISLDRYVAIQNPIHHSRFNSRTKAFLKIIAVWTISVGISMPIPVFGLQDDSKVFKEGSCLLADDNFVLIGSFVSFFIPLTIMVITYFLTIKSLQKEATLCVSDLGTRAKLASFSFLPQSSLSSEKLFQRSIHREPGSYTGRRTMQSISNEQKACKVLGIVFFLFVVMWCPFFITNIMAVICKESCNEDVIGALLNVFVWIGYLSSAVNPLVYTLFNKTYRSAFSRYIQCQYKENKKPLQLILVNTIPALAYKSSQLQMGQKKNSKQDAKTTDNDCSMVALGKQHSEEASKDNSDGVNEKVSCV
Summary of the method: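 Antagonist-mode intracellular calcium assay: DOI (4 nM) added after 5 min compound pre-incubation at room temperature to dye-loaded HTR2A-CHO cells. Fluorescence followed for 3 min, sampled every second.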

[8] = biological target: 5-hydroxytryptamine receptor 2A (Homo sapiens) (UniProt P28223); experiment: 5-hydroxytryptamine receptor 2A (HTR2A) small molecule agonists, cell-based qHTS assay (AID 1963587); further: nearly all actives have a fitted effect of over 30% in size
Summary of the method: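 Kinetic calcium-flux fluorescence (2 min, 1 sec intervals) after compound addition in agonist mode. HTR2A-CHO cells were cultured 18 h, then dye-loaded 1 h at 37 C.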

[9] = biological target: Muscarinic acetylcholine receptor M1 (Homo sapiens) (UniProt P11229); experiment: Cholinergic receptor muscarinic 1 (CHRM1) small molecule agonists, cell-based qHTS assay (AID 1963589); further: nearly all actives have a fitted effect of over 35% in size
Sequence of Muscarinic acetylcholine receptor M1 (Homo sapiens) (P11229 whole entry, looked up): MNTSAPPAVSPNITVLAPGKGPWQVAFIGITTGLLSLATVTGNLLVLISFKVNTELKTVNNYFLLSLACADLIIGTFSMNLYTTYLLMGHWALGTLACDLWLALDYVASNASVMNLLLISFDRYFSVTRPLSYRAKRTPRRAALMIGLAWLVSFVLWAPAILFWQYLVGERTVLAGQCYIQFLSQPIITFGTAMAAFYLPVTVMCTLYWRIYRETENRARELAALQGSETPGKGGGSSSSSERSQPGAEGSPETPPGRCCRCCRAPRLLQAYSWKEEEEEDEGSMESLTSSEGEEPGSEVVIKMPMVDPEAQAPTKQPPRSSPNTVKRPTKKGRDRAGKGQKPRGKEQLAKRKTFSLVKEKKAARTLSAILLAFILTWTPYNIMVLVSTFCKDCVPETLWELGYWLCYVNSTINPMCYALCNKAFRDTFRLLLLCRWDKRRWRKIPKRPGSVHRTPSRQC
Summary of the method: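 Stable CHRM1-CHO cells (human receptor) were incubated 18 h, dye-loaded for 1 h at 37 C and exposed to test compounds for agonist activity, with calcium-dependent fluorescence followed kinetically.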

[10] = biological target: D(2) dopamine receptor (Homo sapiens) (UniProt P14416); experiment: Dopamine D2 receptor (DRD2) small molecule agonists, cell-based qHTS assay (AID 1963594); further: nearly all actives have a fitted effect of over 35% in size; further: potency means the concentration at half of the fitted maximal effect
Sequence of D(2) dopamine receptor (Homo sapiens) (P14416 whole entry, looked up): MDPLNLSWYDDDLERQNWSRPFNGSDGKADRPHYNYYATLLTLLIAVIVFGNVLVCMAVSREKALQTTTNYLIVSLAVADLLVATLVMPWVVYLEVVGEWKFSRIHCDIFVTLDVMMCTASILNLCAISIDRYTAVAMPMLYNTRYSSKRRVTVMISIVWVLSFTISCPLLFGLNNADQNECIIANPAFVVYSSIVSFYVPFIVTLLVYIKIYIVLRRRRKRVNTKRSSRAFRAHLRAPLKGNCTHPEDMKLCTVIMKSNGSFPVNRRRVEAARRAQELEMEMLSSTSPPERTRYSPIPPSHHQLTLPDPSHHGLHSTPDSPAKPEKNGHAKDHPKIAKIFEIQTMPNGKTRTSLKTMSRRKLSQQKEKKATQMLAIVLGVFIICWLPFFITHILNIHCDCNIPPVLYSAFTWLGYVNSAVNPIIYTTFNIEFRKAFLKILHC
Summary of the method: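 cAMP accumulation in DRD2-HEK293 cells measured by HTRF after 1 h detection; compounds added 10 min before NKH477 (200nM […]) forskolin-analogue stimulation, 30 min at room temperature, with Ro20-1724 present at 0.1 mM final.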

[11] = biological target: KiSS-1 receptor (Homo sapiens) (UniProt Q969F8); experiment: Human kisspeptin (KISS1R) small molecule agonists, calcium flux assay in KISS1R-HEK293 cells (AID 1920064; active means well fitted curve in the direction sought with a large enough effect in the repeat runs; an effect the other way counts as inactive or inconclusive)
Sequence of KiSS-1 receptor (Homo sapiens) (Q969F8 whole entry, looked up): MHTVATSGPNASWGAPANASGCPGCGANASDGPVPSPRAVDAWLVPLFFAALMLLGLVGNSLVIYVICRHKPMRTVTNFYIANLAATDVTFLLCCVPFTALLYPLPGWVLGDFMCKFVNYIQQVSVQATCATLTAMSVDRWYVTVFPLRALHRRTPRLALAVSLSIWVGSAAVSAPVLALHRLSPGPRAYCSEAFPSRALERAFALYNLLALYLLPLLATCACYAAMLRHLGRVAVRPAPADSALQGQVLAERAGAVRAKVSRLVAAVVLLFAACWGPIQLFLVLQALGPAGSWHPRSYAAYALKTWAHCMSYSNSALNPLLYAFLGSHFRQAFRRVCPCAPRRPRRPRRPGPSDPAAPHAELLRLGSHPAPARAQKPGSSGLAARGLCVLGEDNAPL
Summary of the method: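 Intracellular calcium mobilization in KISS1R-HEK293 cells was recorded by fluorescence (Ex/Em 480/540) for 3 min following compound addition to cells pre-loaded 1 h with calcium dye.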

[12] = p53 small molecule agonists, cell-based qHTS assay with human liver microsomes (AID 1963577);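 further: p53 response element beta-lactamase reporter cells with liver microsomes plus NADPH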
Summary of the method: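 16 h, 37 C exposure of p53RE-bla cells to compounds with human liver microsomes and NADPH (0.5 mg/mL final each); detection via LiveBLAzer mixture, 2 h dark at room temperature.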

[13] = p53 small molecule agonists, cell-based qHTS assay: qHTS cell viability counter screen (AID 1963581); further: nearly all actives have a fitted effect of over 45% in size
Summary of the method: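 Compounds are pinned onto HCT-116 p53RE-bla cells and left 16 h at 37 C. Following the reporter FRET read, ATP is quantified by CellTiter-Glo luminescence after 30 min at room temperature.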

[14] = p53 small molecule agonists, cell-based qHTS assay (AID 1963582; active means well fitted activation curve with a large enough effect in the signal ratio in the repeat runs, not every such curve was filed as active; the % refers to the signal ratio)
Summary of the method: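 Agonist activity was scored from beta-lactamase FRET fluorescence in p53RE-bla cells treated 16 h at 37 C with compounds in DMSO, substrate incubation being 2 h at room temperature.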

[15] = cAMP Responsive Elements (CRE) small molecule agonists, cell-based qHTS assay (AID 1963590)
Summary of the method: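 FRET-based beta-lactamase readout (LiveBLAzer B/G, 2 h RT) quantified CRE activation in HEK 293T CRE-bla cells after 3 h treatment with DMSO-dissolved compounds.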

[16] = cAMP Responsive Elements (CRE) small molecule antagonists, cell-based qHTS assay (AID 1963591; active means well fitted inhibition curve with a large enough effect in the signal ratio in the repeat runs, not every such curve was filed as active; the % refers to the signal ratio; further: potency means the concentration at half of the fitted maximal effect)
Summary of the method: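 qHTS in CRE-bla HEK 293T cells: compound in DMSO, then 0.25 uM NKH477 (final), 3 h at 37 °C/5% CO2; beta-lactamase FRET read-out after 2 h substrate incubation.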

[17] = biological target: Beta-2 adrenergic receptor (Homo sapiens) (UniProt P07550); experiment: Adrenergic beta2 receptor (ADRB2) small molecule antagonists, cell-based qHTS assay (AID 1963592); further: nearly all actives have a fitted effect of over 50% in size; further: potency means the concentration at half of the fitted maximal effect; on activity change, negative = inhibition: series mostly up to about 92 µM
Sequence of Beta-2 adrenergic receptor (Homo sapiens) (P07550 whole entry, looked up): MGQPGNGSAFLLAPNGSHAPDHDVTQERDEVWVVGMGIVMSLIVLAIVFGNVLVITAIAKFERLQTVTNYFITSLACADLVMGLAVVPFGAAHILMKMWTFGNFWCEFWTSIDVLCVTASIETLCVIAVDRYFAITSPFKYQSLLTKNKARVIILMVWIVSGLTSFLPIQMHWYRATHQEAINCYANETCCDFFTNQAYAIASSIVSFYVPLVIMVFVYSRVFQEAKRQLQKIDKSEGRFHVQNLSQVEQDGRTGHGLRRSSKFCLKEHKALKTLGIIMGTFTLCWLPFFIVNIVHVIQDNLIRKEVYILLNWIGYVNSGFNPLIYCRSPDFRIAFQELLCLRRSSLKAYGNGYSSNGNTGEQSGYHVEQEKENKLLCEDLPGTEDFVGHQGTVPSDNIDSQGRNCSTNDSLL
Summary of the method: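 Cells (CHO, stable ADRB2 overexpression) incubated 18-20hr at 37C; compounds added from DMSO; agonist mix (1nM isoproterenol, 100uM IBMX, 25uM Ro-20-1724) added; 0.5hr RT; d2-cAMP and anti-cAMP-cryptate added; 1hr RT; 665/615 nm read.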

[18] = biological target: Beta-2 adrenergic receptor (Homo sapiens) (UniProt P07550); experiment: Adrenergic beta2 receptor (ADRB2) small molecule agonists, cell-based qHTS assay (AID 1963593);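 further: CHO cells stably overexpressing human ADRB2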
Summary of the method: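 CHO cells stably over-expressing ADRB2 were plated overnight at 37C, then dosed with compounds plus a stimulation mix containing 100uM IBMX and 25uM Ro-20-1724 for 0.5hr at room temperature. cAMP was measured by HTRF competition, 1hr.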

[19] = biological target: D(2) dopamine receptor (Homo sapiens) (UniProt P14416); experiment: Dopamine D2 receptor (DRD2) small molecule antagonists, cell-based qHTS assay (AID 1963595; active means well fitted inhibition curve with a large enough effect in the signal ratio in the repeat runs, with a control signal flat; the % refers to the signal ratio; further: potency means the concentration at half of the fitted maximal effect)
Summary of the method: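 Antagonism was scored as restored cAMP in HEK293-DRD2 cells. These cells were stimulated with 200 nM NKH477 and 12 nM quinpirole for 30 min at room temperature, in the presence of 0.1 mM Ro20-1724.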

[20] = biological target: Muscarinic acetylcholine receptor M1 (Homo sapiens) (UniProt P11229); experiment: Cholinergic receptor muscarinic 1 (CHRM1) small molecule antagonists, cell-based qHTS assay (AID 1963588); further: nearly all actives have a fitted effect of over 40% in size
Summary of the method: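 CHRM1-CHO calcium-flux assay, antagonist mode. Cells were seeded 18 h, dye-loaded 1 h at 37 C and given compound for 5 min at RT, then acetylcholine was added at 50nM. FDSS fluorescence was read 3 min; 15 concentrations, three runs.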
On the % scale 0 is the no-effect control and ±100 the full control effect.

O=C1C=CC(=O)N1
inactive: Potency [2] | Potency [3] | Potency [4] | Potency [7] | Potency [8] | Potency [9] | Potency [10]
active: Potency [1] 28 µM | Potency [5] 21 µM | Potency [6] 29.6 µM

NC(Cc1ccc(F)cc1)C(=O)O (configuration not stated)
inactive: activity change, negative = cytotoxicity [1] 2.68% [at 8.39 µM] | activation [11] 2.03% [at 6.97 µM] | activation [3] -0.478% [at 5.23 µM] | activation [12] 4.13% [at 5.99 µM] | activation [4] 1.09% [at 5.99 µM] | activity change, negative = cytotoxicity [5] 3.36% [at 5.99 µM] | activity change, negative = cytotoxicity [6] 9.8% [at 5.99 µM] | activity change, negative = cytotoxicity [13] -3.36% [at 5.99 µM] | activation [14] 1.84% [at 5.99 µM] | activation [15] -1.9% [at 8.39 µM] | activity change, negative = inhibition [16] -1.08% [at 8.39 µM] | activity change, negative = inhibition [17] -3.88% [at 8.39 µM] | activation [18] -31.2% [at 8.39 µM] | activation [10] 1.24% [at 8.39 µM] | activity change, negative = inhibition [19] 11.6% [at 8.38 µM]

O=c1[nH][nH]c2ccccc12
inactive: Potency [1] | Potency [2] | Potency [3] | Potency [5] | Potency [6] | Potency [7] | Potency [8] | Potency [20] | Potency [9] | Potency [16] | Potency [18] | Potency [10]

CCC(=O)c1ccc2c(c1)N(CCCN(C)C)c1ccccc1S2
inactive: Potency [1] | Potency [2] | Potency [3] | Potency [5] | Potency [6] | Potency [9] | Potency [15] | Potency [16] | Potency [17] | Potency [10]
active: Potency [7] 0.13 µM | Potency [19] 0.531 µM

ClC(Cl)(Cl)c1ccc(C(Cl)(Cl)Cl)cc1
inactive: Potency [1] | Potency [2] | Potency [3] | Potency [12] | Potency [5] | Potency [6] | Potency [13] | Potency [14] | Potency [7] | Potency [8] | Potency [15] | Potency [16] | Potency [17] | Potency [10] | Potency [19]

O=C1CCCCCCCCCCCCCCO1
inactive: Potency [1] | Potency [11] | Potency [3] | Potency [12] | Potency [4] | Potency [5] | Potency [6] | Potency [13] | Potency [14] | Potency [7] | Potency [8] | Potency [20] | Potency [9] | Potency [15] | Potency [16] | Potency [17] | Potency [10] | Potency [19]

CC(C)NC(=O)NC(C)C
inactive: Potency [1] | Potency [2] | Potency [3] | Potency [6] | Potency [13] | Potency [7] | Potency [8] | Potency [20] | Potency [9] | Potency [15] | Potency [16] | Potency [17] | Potency [19]

CCCCC(CC)CNC(=O)CC(C)OC(=O)CCC(=O)O (configuration not stated)
inactive: Potency [1] | Potency [2] | Potency [3] | Potency [12] | Potency [5] | Potency [6] | Potency [14] | Potency [7] | Potency [8] | Potency [20] | Potency [9] | Potency [16] | Potency [17] | Potency [10] | Potency [19]

CCN1/C(=C/C=C/c2sc3ccccc3[n+]2CC)Sc2ccccc21
active: Potency [1] 3.26 µM | Potency [16] 11.6 µM | Potency [17] 5.8 µM | Potency [10] 14.6 µM
inactive: activation [11] -1.63% [at 15.8 µM] | activation [3] -0.0412% [at 11.8 µM] | activation [12] 15.3% [at 13.5 µM] | activation [4] 2.93% [at 13.6 µM] | activity change, negative = cytotoxicity [5] 8.44% [at 13.5 µM] | activity change, negative = cytotoxicity [6] 1.97% [at 13.5 µM] | activity change, negative = cytotoxicity [13] 1.06% [at 13.5 µM] | activity, negative = inhibition [7] -18.6% [at 12.7 µM] | activity, negative = inhibition [20] -35.2% [at 12.6 µM] | activation [9] -0.119% [at 15.8 µM] | activity change, negative = inhibition [19] -0.0645% [at 18.9 µM]

CC(C)COC(=O)c1ccc(O)cc1
inactive: Potency [1] | Potency [11] | Potency [3] | Potency [12] | Potency [4] | Potency [5] | Potency [6] | Potency [13] | Potency [7] | Potency [8] | Potency [20] | Potency [9] | Potency [19]

CC(C)C1=CC2=CC[C@@H]3[C@](C)(CCC[C@@]3(C)C(=O)O)[C@H]2CC1
inactive: Potency [1] | Potency [11] | Potency [3] | Potency [12] | Potency [4] | Potency [5] | Potency [6] | Potency [13] | Potency [7] | Potency [20] | Potency [9] | Potency [17] | Potency [10] | Potency [19]

CCN1CCOCC1
inactive: Potency [1] | Potency [2] | Potency [12] | Potency [4] | Potency [6] | Potency [7] | Potency [8] | Potency [20] | Potency [9] | Potency [15] | Potency [16] | Potency [17] | Potency [18] | Potency [10] | Potency [19]
